Active and inactive are the calls of the source.
What was measured:
[1] = anti-His antibody binders, primary screen, artefact control for SMM control protein annotation, biochemical, small-molecule microarray, 635 nm fluorescence (AID 1128); settings: anti-His Alexa647 antibody binding, higher = more signal;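 also: score merges feature fluorescence with signal-to-noise for each printed compound spot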
[2] = system: Human papillomavirus type 1a E7 protein (residues 1-88); test: HPV1a E7 small-molecule binders, primary screen, biochemical, small-molecule microarray, residues 1-88, 635 nm (AID 1129); settings: small-molecule microarray binding, fluorescence 635 nm; higher = more signal
[3] = biological target: Focal adhesion kinase 1 (Homo sapiens) (UniProt Q05397); test: small-molecule microarray binders of FAK, primary screen, biochemical, 635/667 nm fluorescence, BSA, DTT (AID 1130); settings: PTK2 binding, 635 nm fluorescence, higher = more signal;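 also: composite of spot emission at 667 nm and signal to noise over triplicate slides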
Sequence of Focal adhesion kinase 1 (Homo sapiens) (Q05397 whole entry, looked up): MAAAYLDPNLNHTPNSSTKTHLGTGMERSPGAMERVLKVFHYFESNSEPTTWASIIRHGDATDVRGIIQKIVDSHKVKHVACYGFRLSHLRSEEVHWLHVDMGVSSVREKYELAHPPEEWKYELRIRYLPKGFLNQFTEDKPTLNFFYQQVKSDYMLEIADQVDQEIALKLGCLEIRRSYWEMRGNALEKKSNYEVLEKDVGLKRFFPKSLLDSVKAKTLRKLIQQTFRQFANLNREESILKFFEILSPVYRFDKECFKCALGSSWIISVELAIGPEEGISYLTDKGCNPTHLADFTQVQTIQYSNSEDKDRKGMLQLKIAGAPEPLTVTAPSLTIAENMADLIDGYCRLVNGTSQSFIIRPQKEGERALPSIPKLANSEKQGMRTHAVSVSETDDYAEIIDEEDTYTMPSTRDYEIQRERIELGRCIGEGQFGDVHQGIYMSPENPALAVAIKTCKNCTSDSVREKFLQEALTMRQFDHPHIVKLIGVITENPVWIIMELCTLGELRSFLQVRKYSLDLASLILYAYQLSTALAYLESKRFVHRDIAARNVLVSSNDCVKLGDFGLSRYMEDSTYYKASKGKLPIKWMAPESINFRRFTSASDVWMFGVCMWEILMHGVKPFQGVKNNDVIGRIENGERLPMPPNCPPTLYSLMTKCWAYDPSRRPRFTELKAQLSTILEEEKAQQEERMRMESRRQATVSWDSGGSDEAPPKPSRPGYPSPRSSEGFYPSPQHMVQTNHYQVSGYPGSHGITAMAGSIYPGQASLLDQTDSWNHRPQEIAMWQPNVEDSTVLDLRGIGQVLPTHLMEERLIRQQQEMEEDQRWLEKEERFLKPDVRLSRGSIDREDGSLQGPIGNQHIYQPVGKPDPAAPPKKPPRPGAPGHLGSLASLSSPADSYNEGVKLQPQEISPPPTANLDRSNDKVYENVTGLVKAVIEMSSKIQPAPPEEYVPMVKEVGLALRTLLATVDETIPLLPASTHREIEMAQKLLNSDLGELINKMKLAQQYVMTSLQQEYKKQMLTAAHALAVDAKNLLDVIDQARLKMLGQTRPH

[4] = system: Fibrinogen (Alexa647-labelled); test: fibrinogen binders on compound microarrays, profiling panel, artefact control for SMM control-protein annotation, biochemical, small-molecule microarray, 635/667 nm fluorescence (AID 1131); settings: fibrinogen-A647 binding fluorescence, higher = more signal;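 also: z-score merges 667 nm fluorescence with per-spot signal-to-noise over triplicate slides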
[5] = biological target: Follistatin (Homo sapiens) (UniProt P19883); test: follistatin binders on small-molecule microarrays, primary screen, biochemical, small-molecule microarray, 635/667 nm fluorescence (AID 1132); settings: FST binding, 635 nm fluorescence, higher = more signal
Sequence of Follistatin (Homo sapiens) (P19883 whole entry, looked up): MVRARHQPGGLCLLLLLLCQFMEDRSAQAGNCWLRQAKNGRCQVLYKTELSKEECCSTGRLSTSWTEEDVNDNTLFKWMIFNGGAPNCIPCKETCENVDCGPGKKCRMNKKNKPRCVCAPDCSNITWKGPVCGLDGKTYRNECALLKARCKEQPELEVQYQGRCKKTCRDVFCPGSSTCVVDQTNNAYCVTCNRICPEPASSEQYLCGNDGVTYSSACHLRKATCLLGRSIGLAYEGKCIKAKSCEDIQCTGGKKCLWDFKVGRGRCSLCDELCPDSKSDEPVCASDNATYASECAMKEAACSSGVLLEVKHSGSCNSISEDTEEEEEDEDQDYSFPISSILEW

[6] = biological target: Fibroblast growth factor 2 (Homo sapiens) (UniProt P09038); test: FGF2 binders on small-molecule microarrays, primary screen, biochemical, small-molecule microarray, 635/667 nm fluorescence (AID 1133); settings: small-molecule microarray binding, FGF2, fluorescence 635/667; higher = more signal
Sequence of Fibroblast growth factor 2 (Homo sapiens) (P09038 whole entry, looked up): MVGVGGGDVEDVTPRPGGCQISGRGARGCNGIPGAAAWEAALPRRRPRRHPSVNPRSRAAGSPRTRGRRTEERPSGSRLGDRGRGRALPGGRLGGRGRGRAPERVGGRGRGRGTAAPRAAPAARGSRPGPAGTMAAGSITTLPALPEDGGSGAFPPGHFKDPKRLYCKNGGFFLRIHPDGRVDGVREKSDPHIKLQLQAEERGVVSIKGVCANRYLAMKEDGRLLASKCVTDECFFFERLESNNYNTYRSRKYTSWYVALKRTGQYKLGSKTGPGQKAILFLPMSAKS

[7] = mitochondrial membrane potential change in A549 cells, profiling panel, cell-based, JC-1 fluorescence, basal, 24 h, 100 nL (AID 1138); settings: higher = more signal;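 also: A549 lung adenocarcinoma cells under basal conditions with no added stimulus; test concentration not given here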
Lefty1 = Lefty1 binders on small-molecule microarrays, primary screen, biochemical, small-molecule microarray, 635/667 nm fluorescence (AID 1139); settings: small-molecule microarray binding, fluorescence 635/667; higher = more signal
[8] = system: wheat germ agglutinin (Triticum aestivum), Alexa647-labelled; test: wheat germ agglutinin binders on compound microarrays, profiling panel, artefact control for SMM control-protein annotation, biochemical, small-molecule microarray, 635/667 nm fluorescence (AID 1140); settings: WGA-A647 binding, 635 nm fluorescence, higher = more signal;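 also: score merges 667 nm feature emission with signal to noise over triplicate slides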
[9] = biological target: Luciferin 4-monooxygenase (Photinus pyralis) (UniProt P08659); test: firefly luciferase enzyme inhibitors, primary screen, biochemical, luminescence, purified enzyme, 2006 set (AID 1141); settings: SteadyGlo luminescence, 30 min, higher = more signal, called active from +8 up or from −8 down;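 also: cell-free assay with purified firefly luciferase at 100 ng per well in PBS; test concentration not given here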
Sequence of Luciferin 4-monooxygenase (Photinus pyralis) (P08659 whole entry, looked up): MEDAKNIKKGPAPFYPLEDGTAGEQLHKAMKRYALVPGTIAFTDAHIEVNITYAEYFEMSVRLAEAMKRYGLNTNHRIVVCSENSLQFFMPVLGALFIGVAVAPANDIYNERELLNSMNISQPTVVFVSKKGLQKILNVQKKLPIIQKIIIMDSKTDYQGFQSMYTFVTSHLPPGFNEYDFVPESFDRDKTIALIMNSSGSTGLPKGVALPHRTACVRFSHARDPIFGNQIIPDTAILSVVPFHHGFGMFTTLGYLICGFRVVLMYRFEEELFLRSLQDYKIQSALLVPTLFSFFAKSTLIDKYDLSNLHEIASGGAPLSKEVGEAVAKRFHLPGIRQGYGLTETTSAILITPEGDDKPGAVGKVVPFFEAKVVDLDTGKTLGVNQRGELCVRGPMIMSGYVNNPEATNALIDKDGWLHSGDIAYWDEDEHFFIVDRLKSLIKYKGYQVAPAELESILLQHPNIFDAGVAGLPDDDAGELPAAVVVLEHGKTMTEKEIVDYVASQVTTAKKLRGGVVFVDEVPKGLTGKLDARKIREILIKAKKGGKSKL

Compound	composite z-score [1]	composite z-score [2]	composite z-score [3]	composite z-score [4]	composite z-score [5]	composite z-score [6]	z-score [7]	composite z-score (Lefty1)	composite z-score [8]	z-score [9]
COC(=O)C(CC#Cc1ccc2c(c1)[C@]1(C(=O)N2)[C@H](c2ccc(O)cc2)N2[C@H](c3ccccc3)[C@H](c3ccccc3)OC(=O)[C@H]2[C@@H]1C(=O)NC[C@H](O)c1ccccc1)C(=O)OC	0.509	0.779	0.408	0.733	1.21	0.551	-0.97	0.685	0.9	0.314 (inactive)
CC(c1ccccc1)C(O)C1C=CC2C(=O)N(C)C(=O)C2N1Nc1ccccc1 (stereo not given)	1.79	1.24	0.322	1.02	0.777	-0.579	-0.0184	-0.17	1.21	0.206 (inactive)
CCCC[C@@H](O)C1=C(COC)C[C@H]2C(=O)N(Cc3ccccc3)C(=O)[C@H]2[C@H]1CO	0.708	0.33	-0.285	0.98	0.855	1.33	0.699	0.697	1.13	-0.903 (inactive)
CCCCC[C@H]1OC[C@@]23C=C(Br)[C@@H](CC12)[C@@]1(CO1)C3=O (stereo not given in full)	2.98	-0.327	0.215	-0.411	0.0488	-0.165	0.617	0.505	-0.407	-0.0658 (inactive)
O=C1OCCC/C=C\[C@H]2OC34C=CCN(c5ccc6ccccc6c5)C(=O)[C@H]3N(CCO)C(=O)[C@@H]4C12 (stereo not given in full)	-0.218	-0.637	-0.774	-2.11	-1.2	-0.634	-0.817	-1.22	1.13	0.235 (inactive)
O=C(NCc1ccc(F)cc1)[C@H]1C[C@H]2C(=O)NCC(=O)N2[C@H]1c1ccc(O)cc1	1.63	-0.121	0.0061	0.611	1.45	1.89	0.576	1.35	0.187	-0.0852 (inactive)
CC(C)C[C@@H]1NC(=O)[C@@H]2C[C@H](C(=O)NCCCCCCN)[C@H](c3cccc(OCCO)c3)N2C1=O	2.25	1.11	0.344	0.662	1.32	0.548	-0.645	1.51	1.1	0.459 (inactive)
[N-]=[N+]=Nc1ccccc1C[C@]1(C(=O)NCC(O)CO)COC(c2ccc(OCCCO)cc2)=N1 (stereo not given in full)	1.91	1.23	0.352	0.579	-0.0953	-0.483	2	-0.729	0.14	-4.04 (inactive)
[N-]=[N+]=Nc1ccccc1C[C@]1(C(=O)O)COC(c2ccc(OCCCO)cc2)=N1	-0.047	-0.914	0.0699	-1.45	-0.224	-0.717	-0.991	-0.843	0.396	-13.9 (active)
COC(=O)[C@@]1(Cc2ccc(F)cc2)[C@H]2c3cc(C(=O)N4CCCC4)n(CCc4c[nH]c5ccccc45)c3C[C@H]2CN1C(=O)c1ccccc1	1.56	1.26	1.27	0.97	0.867	0.577	0.775	-0.627	0.816	2.04 (inactive)
CC(C)NC(=O)[C@@]1(C)c2ccccc2C(=O)N(Cc2ccc(OC(F)(F)F)cc2)[C@H]1c1ccc(CO)cc1	0.22	-0.14	-0.232	-0.535	-0.333	-0.843	-0.19	-1.44	-0.641	-0.183 (inactive)
C=CC[C@@]1(C(=O)NCCCOC)N=C(c2ccc(OCCCO)cc2)O[C@@H]1c1ccccc1	2.85	1.19	0.166	-0.273	1.3	0.594	0.565	-0.476	0.471	-0.589 (inactive)
O=C1C2C=CC(C(O)c3cccc(O)c3)N(Nc3ccc([N+](=O)[O-])cc3)C2C(=O)N1c1ccccc1 (stereo not given)	1.18	0.785	0.264	0.578	0.418	0.526	-1.15	0.292	0.0289	0.931 (inactive)
O=C1O[C@@H](c2ccccc2)[C@@H](c2ccccc2)N2[C@@H](c3ccc(OCCO)cc3)[C@]3(C(=O)Nc4ccc(C#CC5=CCCCC5)cc43)[C@@H](C(=O)NC[C@H](O)c3ccccc3)[C@H]12	2.25	1.21	0.234	0.829	1.42	1.38	-1.48	1.25	0.254	-0.773 (inactive)
C=C(/C(=C/C[C@H](OC(=O)c1ccncc1)c1ccc(CO)o1)c1cnc2ccccc2c1)C(C)C	1.29	1.19	0.0621	0.866	1.31	1.18	0.909	1.34	1.08	-2.9 (inactive)
COc1ccc([Si](C)(C)[C@@H]2[C@@H](CC(=O)N3Cc4ccccc4C[C@H]3CO)O[C@]3(C(=O)N(Cc4ccc(N5C(=O)c6cccc7cccc5c67)cc4)c4ccccc43)[C@H]2C)cc1	0.0827	1.18	0.949	0.706	1.33	1.59	1.2	1.11	0.323	-1.05 (inactive)
COc1ccc(C#Cc2ccc3c(c2)[C@]2(C(=O)N3)[C@H](C(=O)O)[C@H]3C(=O)O[C@H](c4ccccc4)[C@H](c4ccccc4)N3[C@@H]2c2ccc(O)cc2)cc1	-0.272	0.691	0.0564	-0.142	-0.474	-0.521	-2.42	-0.422	0.208	-1.01 (inactive)
C[C@@H]1NC(=O)[C@@H](Cc2ccccc2)NC(=O)[C@@]23C(=O)N[C@@H](Cc4ccccc4)C2[C@H](C)[C@@]2(C)O[C@H]2C3/C=C/C/C=C\CNC1=O (stereo not given in full)	-0.116	-0.514	-0.0535	-0.913	0.41	-0.0086	-0.0637	0.633	-0.889	-1.03 (inactive)
C=CC[C@]1(C(=O)N2CCCCC2)N=C(c2ccc(OCCCO)cc2)O[C@H]1c1ccccc1CN=[N+]=[N-]	1.33	1.24	0.293	1.01	1.29	0.524	1.29	0.228	0.657	0.498 (inactive)
Cc1ccc(S[C@]2(C(=O)NC(C)C)CC(=O)N(Cc3cc(C(F)(F)F)cc(C(F)(F)F)c3)[C@@H]2c2ccc(CO)cc2)cc1	-0.254	-0.629	-0.734	-0.983	-1.33	-0.977	0.605	-0.67	0.0491	-0.222 (inactive)
O=C1NC(=O)C2C1C=CC(C(O)c1ccco1)N2Nc1ccc(Cl)cc1Cl (stereo not given)	0.478	0.944	-0.367	-0.468	1.13	-0.311	-0.553	0.121	0.673	-0.512 (inactive)
NCCCCCCNC(=O)[C@@H]1C[C@@H]2C(=O)N[C@@H](CCCCN)C(=O)N2[C@@H]1c1ccc(O)cc1	1.91	0.153	0.353	-1.97	0.998	1	-0.903	0.731	0.961	0.715 (inactive)
COc1ccc(C#Cc2ccc3c(c2)[C@]2(C(=O)N3)[C@H](c3ccc(O)cc3)N3[C@H](c4ccccc4)[C@H](c4ccccc4)OC(=O)[C@H]3[C@@H]2C(=O)Nc2nc3ccccc3s2)cc1	0.269	1.25	0.359	0.983	1.29	0.964	-2.1	0.882	0.768	-1.28 (inactive)
[N-]=[N+]=NCc1ccccc1C[C@@]1(C(N)=O)N=C(c2ccc(OCCCO)cc2)O[C@@H]1c1ccccc1	2.4	1.03	0.572	0.67	0.367	-0.457	0.078	-0.642	1.3	-0.857 (inactive)
COc1cc2c(cc1O)C(C1CC1)N(C)CC2 (stereo not given)	-1.19	-2.06	-0.532	-1.18	-1.09	-0.716	1.32	-1.59	-0.413	-0.872 (inactive)
[N-]=[N+]=Nc1ccccc1C[C@@]1(C(N)=O)N=C(c2ccc(OCCCO)cc2)O[C@@H]1c1ccccc1N=[N+]=[N-]	1.76	1.23	0.0444	0.637	0.062	-0.0354	-0.498	-0.37	0.0911	-4.2 (inactive)

— PubChem BioAssay
